HEK cytotox = kills HEK 293 cells; AID 1345083; Potency, µM (doses to about 115 µM), for inactives: top-dose activity change, negative = cytotoxicity, most hits filed as inhibitors; HEK 293 viability, ATP luminescence (CellTiter-Glo), 48-72 h; hit rate 6.6% among 94,000; note: % is set by controls: 0 for no effect and ±100 for the full control effect; nearly all actives have a fitted effect of over 60% in size
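Luminescence from cellular ATP, measured with CellTiter-Glo, indicates HEK 293 viability. Cells plated at 250 cells/well are treated with compound for 48 or 72 hr at 37 degree Celsius before reagent addition.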
FLuc inh-1 = Photinus pyralis luciferase inhibition; hit rate 2.5% among 76,000; P08659; Potency, µM (doses to about 115 µM), usual class: inhibitors; AID 1347043; purified P. pyralis luciferase, luminescence, biochemical; note: % is set by controls: 0 for no effect and ±100 for the full control effect; nearly all actives have a fitted effect of over 65% in size
Target sequence (P08659 whole entry, looked up): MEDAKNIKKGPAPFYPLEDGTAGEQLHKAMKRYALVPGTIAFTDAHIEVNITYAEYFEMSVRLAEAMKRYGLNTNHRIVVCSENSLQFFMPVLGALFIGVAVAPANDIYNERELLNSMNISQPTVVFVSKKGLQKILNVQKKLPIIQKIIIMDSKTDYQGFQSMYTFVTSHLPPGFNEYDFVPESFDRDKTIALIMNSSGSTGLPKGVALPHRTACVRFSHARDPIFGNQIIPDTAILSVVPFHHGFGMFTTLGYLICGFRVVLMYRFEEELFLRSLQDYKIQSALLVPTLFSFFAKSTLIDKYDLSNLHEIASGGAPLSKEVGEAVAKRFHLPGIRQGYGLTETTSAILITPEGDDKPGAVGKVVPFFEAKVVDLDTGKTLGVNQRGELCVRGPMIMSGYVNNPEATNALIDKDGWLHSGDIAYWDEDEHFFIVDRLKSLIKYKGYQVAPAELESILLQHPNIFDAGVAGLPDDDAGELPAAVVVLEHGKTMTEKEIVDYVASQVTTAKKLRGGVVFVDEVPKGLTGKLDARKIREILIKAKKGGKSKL
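Luminescence read by CCD imager after adding enzyme (10nM final) to wells holding compound, titrated in qHTS. Substrates 10uM each D-luciferin and ATP; buffer 50mM Tris acetate pH 7.5, 10mM Mg acetate, Tween-20, BSA.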
NIH3T3 tox = kills NIH 3T3 cells; AID 1345082; hit rate 4.3% among 94,000; Potency, µM (titrated, usually from 96.7 µM), inactives show top-dose activity change, negative = cytotoxicity, hits mostly inhibitors; NIH 3T3 viability, CellTiter-Glo ATP luminescence, 48-72 h; note: % is set by controls: 0 for no effect and ±100 for the full control effect; nearly all actives have a fitted effect of over 55% in size
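ATP-dependent luminescence (CellTiter-Glo) served as the viability signal for NIH 3T3 cells treated with compound for 48 or 72 hr at 37 °C.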
NPR1 antag = antagonists of human natriuretic peptide receptor Npr1. P16066. HEK293 hNpr1 GloSensor cGMP, ANP-stimulated luminescence. hit rate 1.6% among 76,000. Potency, µM (top dose mostly 46.3 µM), for the others: top-dose activity change, negative = inhibition, actives largely listed as inhibitors; calls by dose curve; note: % is set by controls: 0 for no effect and ±100 for the full control effect; nearly all actives have a fitted effect of over 60% in size
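Compound pre-incubated 30 min at room temperature on GloSensor-loaded HEK293 cells stably carrying hNpr1 and the pGS-40F cGMP biosensor. Stimulation uses hNppA at 0.1 nM final; luminescence is taken at baseline and 20 min post-agonist.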
FLuc SDR -ATP = firefly luciferase binding stabilization, ATP absent; shares compounds with FLuc inh-1; Purified FLuc-C-HiBiT, Nano-Glo HiBiT luminescence, no ATP; Potency, µM (doses to about 32.7 µM), without a hit: at the highest dose activation (signal gain), actives largely listed as activators; hit rate 7.8% among 1,300; AID 1963318; note: nearly all actives have a fitted effect of over 55% in size
FLuc SDR ATP = firefly luciferase binding stabilization, ATP added. purified FLuc-C-HiBiT + ATP, HiBiT complementation luminescence. shares compounds with FLuc inh-1. hit rate 8.7% among 1,300. Potency, µM (highest dose often 32.7 µM), for inactives: at the top dose activation (gain of signal), usual class: activators;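 note: signal reports ligand binding via conformational change of the enzyme rather than luciferase catalysis; % of control where 0% means no effect; nearly all actives have a fitted effect of over 55% in size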
FLuc inh-2 = blocks firefly luciferase enzymatic activity; purified FLuc-C-HiBiT enzyme, luciferin luminescence; shares compounds with FLuc inh-1; AID 1963320; hit rate 42% among 1,300; Potency, µM (titrated, usually from 32.7 µM), for the others: top-dose activity change, negative = inhibition, most hits filed as inhibitors; note: % is set by controls: 0 for no effect and ±100 for the full control effect; nearly all actives have a fitted effect of over 70% in size
* marks the source's active call; other numbers are inactive results; i = inactive; ? = inconclusive; . = no result given; [ ] = remark or other dose. Most compounds without a hit are left out; they make up all but 11% or so of the library. Unless noted, calls come from the whole dose curve; as a rule, active = well fitted curve in the direction sought with a large enough effect; inconclusive = small, poorly fitted or top-dose-only effect, or another doubt; inactive = no such curve, though single readings can be large; an effect the other way counts as inactive or inconclusive. Potency is the fitted concentration of half-maximal effect.

SMILES	HEK cytotox	FLuc inh-1	NIH3T3 tox	NPR1 antag	FLuc SDR -ATP	FLuc SDR ATP	FLuc inh-2
CN(C)c1cccc(C(=O)N2CCC3(CC2)N=C(c2ccccc2)NO3)c1	-29.5%	?	-10.5%	-1.8%	.	.	.
O=C(NCCc1ccccc1F)c1nc2sccn2c1Br	?	1.58µM*	?	?	24.0%	?	7µM*
CCN1C(=O)CCN(C(=O)c2cc(C)n(C)n2)CC12CCOCC2	-8.9%	.	-12.1%	.	.	.	.
Nc1nc(N2CCC3(CC2)NC(=O)CC3C(=O)O)c2[nH]cnc2n1 (stereo not drawn)	i	i	-3.4%	1.7%	12.9%	9.4%	3.9%
CCCn1cc(-c2ccnc(NCc3cccc(C)c3)n2)c(C)n1	?	i	?	7.5%	.	.	.
COc1ccc(Nc2ccnc(N3CCCC(C(=O)N4CCOCC4)C3)n2)cc1 (stereo not drawn)	?	.	-23.7%	.	.	.	.
O=C1CC2CCN(Cc3ccc(Cl)cc3)CC2CCN1 (stereo not drawn)	?	.	-14.9%[138 µM]	.	.	.	.
Cc1ccc2nc(-c3ccc(N)cc3)sc2c1S(=O)(=O)O	.	.	.	.	?	?	2.48µM*
COc1ccc(CN2CC(COc3ccccc3)C3(C2)CN(c2ccccc2)C3)cc1O (stereo not drawn)	28.2µM*	i	?	-17.6%[70.6 µM]	11.5%[49.3 µM]	7.4%[49.3 µM]	-16.0%[49.3 µM]
O=C(Nc1ccc([C@H]2OCC(=O)N(Cc3ccncc3)[C@@H]2CO)cc1)c1ccc(C(F)(F)F)cc1	20µM*	12.6µM*	?	?	19.2%	14.3%	?
O=C(Nc1cccc(Br)c1)c1cc(-c2ccc3c(c2)OCCO3)on1	.	.	.	.	?	?	0.989µM*
CCCNC(=O)c1cccc2c1CCN2C(=O)Nc1cccc(C)c1	?	5.01µM*	4.9%	-23.0%	?	3.51µM*	2.48µM*
CCN1C(=O)CCc2cc(NC(=O)c3ccc(OC(F)(F)F)cc3)ccc21	50.1µM*	14.1µM*	44.7µM*	-2.1%	22.4%	14.6%	?
O=C(Cc1ccc(F)cc1)N1CCC2(CC1)CC(N(Cc1ccccc1)C1CC1)CCO2 (stereo not drawn)	?	i	?	?	.	.	.
C[S+](=O)([O-])c1ccc(-c2nc(C(=O)N3CCOCC3)n3ccncc23)cc1	4.3%	.	i	.	.	.	.
CN(Cc1ccco1)C(=O)c1cccc2c1CCN2C(=O)Nc1ccccc1	?	1.26µM*	?	10µM*	?	0.279µM*	0.197µM*
O=C(NCc1cccs1)C1CCN(C(=O)c2ccc(-c3cncnc3)cc2)CC1	-1.0%	.	-11.8%	.	.	.	.
C#CCNC(=O)c1nc2cccnc2n(-c2ccccc2OC)c1=O	-0.4%[172 µM]	.	-16.1%[138 µM]	.	.	.	.
O=C1CO[C@H]2CCN(Cc3ccccc3F)CC[C@@H]2N1CCN1CCCC1	-15.5%[172 µM]	i	?	1.9%[70.6 µM]	.	.	.
OCc1ccnc(-c2ccc(-c3ccn[nH]3)cc2)c1	-0.1%	10µM*	-13.6%	5.01µM*	22.6%	?	?
CN(C)[S+](=O)([O-])c1ccc2c(c1)OCCN(Cc1ccc(F)cc1)C2	?	i	?	-20.0%[70.6 µM]	.	.	.
COc1ccc(-c2cc3c(=O)n(CCNC(=O)c4ccco4)ccn3n2)cc1	?	7.94µM*	?	-16.5%	?	?	9.89µM*
Fc1ccccc1-c1nc(-c2ccccc2)no1	.	.	.	.	?	?	1.57µM*
CC(C)NC(=O)N1CCC(N2C(=O)C3(CCCC3)C2c2ccccc2)CC1 (stereo not drawn)	?	i	-20.8%	6.4%	.	.	.
